Substitutions are numbered along the chain they refer to; changes in the protein carry UniProt numbers. Over roughly 16,000 sequences, “ka relative to ugcaugu” has its median near 0.096; the highest 2% begin near 0.35. Many of the other results were omitted from the sample, so the highest values are more common in it than they were.

Sequences and labels used below:
T1: RBFOX1 RRM RbFoxmut (Fox-RRM*) (Homo sapiens, UniProt Q9NWB1 109-208, R118D;E147R;N151S;E152T)
T1 sequence: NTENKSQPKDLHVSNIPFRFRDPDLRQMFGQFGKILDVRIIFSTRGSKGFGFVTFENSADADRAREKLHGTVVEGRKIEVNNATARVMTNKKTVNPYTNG

B1: AGACUAU (DNA:RNA)
RNA: GGGAGACCGGAAUUCAGAUUGUCCAGACUAUUUAAAUCCCGUCGUAGCCACCA
DNA 1: CAATCTGAATTCCGGTCTCCC
DNA 2: TGGTGGCTACGACGGGATT
B2: CGUCGCC (DNA:RNA)
RNA: B1 RNA with A25C, A27U, U29G, A30C, U31C
DNA 1: CAATCTGAATTCCGGTCTCCC
DNA 2: TGGTGGCTACGACGGGATT
B3: UCACCUC (DNA:RNA)
RNA: B1 RNA with A25U, G26C, U29C, A30U, U31C
DNA 1: CAATCTGAATTCCGGTCTCCC
DNA 2: TGGTGGCTACGACGGGATT
B4: AAAAUUC (DNA:RNA)
RNA: B1 RNA with G26A, C28A, A30U, U31C
DNA 1: CAATCTGAATTCCGGTCTCCC
DNA 2: TGGTGGCTACGACGGGATT
B5: CGAAUGG (DNA:RNA)
RNA: B1 RNA with A25C, C28A, A30G, U31G
DNA 1: CAATCTGAATTCCGGTCTCCC
DNA 2: TGGTGGCTACGACGGGATT
B6: CGUAUGG (DNA:RNA)
RNA: B1 RNA with A25C, A27U, C28A, A30G, U31G
DNA 1: CAATCTGAATTCCGGTCTCCC
DNA 2: TGGTGGCTACGACGGGATT
B7: AGAUUGG (DNA:RNA)
RNA: B1 RNA with C28U, A30G, U31G
DNA 1: CAATCTGAATTCCGGTCTCCC
DNA 2: TGGTGGCTACGACGGGATT
B8: AGAAUGG (DNA:RNA)
RNA: B1 RNA with C28A, A30G, U31G
DNA 1: CAATCTGAATTCCGGTCTCCC
DNA 2: TGGTGGCTACGACGGGATT
B9: GAAUGGG (DNA:RNA)
RNA: B1 RNA with A25G, G26A, C28U, U29G, A30G, U31G
DNA 1: CAATCTGAATTCCGGTCTCCC
DNA 2: TGGTGGCTACGACGGGATT
B10: GUAAUGG (DNA:RNA)
RNA: B1 RNA with A25G, G26U, C28A, A30G, U31G
DNA 1: CAATCTGAATTCCGGTCTCCC
DNA 2: TGGTGGCTACGACGGGATT
B11: GAAAUGG (DNA:RNA)
RNA: B1 RNA with A25G, G26A, C28A, A30G, U31G
DNA 1: CAATCTGAATTCCGGTCTCCC
DNA 2: TGGTGGCTACGACGGGATT
B12: AGAAUUG (DNA:RNA)
RNA: B1 RNA with C28A, A30U, U31G
DNA 1: CAATCTGAATTCCGGTCTCCC
DNA 2: TGGTGGCTACGACGGGATT
B13: GUAUGGU (DNA:RNA)
RNA: B1 RNA with A25G, G26U, C28U, U29G, A30G
DNA 1: CAATCTGAATTCCGGTCTCCC
DNA 2: TGGTGGCTACGACGGGATT
B14: GGAAUGG (DNA:RNA)
RNA: B1 RNA with A25G, C28A, A30G, U31G
DNA 1: CAATCTGAATTCCGGTCTCCC
DNA 2: TGGTGGCTACGACGGGATT
B15: GUUAUGG (DNA:RNA)
RNA: B1 RNA with A25G, G26U, A27U, C28A, A30G, U31G
DNA 1: CAATCTGAATTCCGGTCTCCC
DNA 2: TGGTGGCTACGACGGGATT
B16: GGUAUGG (DNA:RNA)
RNA: B1 RNA with A25G, A27U, C28A, A30G, U31G
DNA 1: CAATCTGAATTCCGGTCTCCC
DNA 2: TGGTGGCTACGACGGGATT

The target in this assay is T1, RBFOX1 RRM RbFoxmut (Fox-RRM*). Kind of assay: EMSA; HiTS-Eq, 1 nM pool, 10 min; buffer printed only for the single-RNA assays: 10 mM Tris pH 7.5, 150 mM NaCl, 3.4 mM EDTA, 0.001% NP-40, 30 C. Particulars: tags: His6 N-terminal (pET28a); label: 5' 32P. The method, boiled down:
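Purified RbFox RRM, wild type or mutant, was incubated for 10 min in 50 µL with 1 nM of a 5′-radiolabelled RNA pool carrying 7 randomized nucleotides, whose flanks were annealed to DNA oligonucleotides, over a series of increasing protein concentrations. Unbound RNA was resolved on 8% native PAGE, cut out, reverse-transcribed, barcoded by PCR and sequenced on an Illumina HiSeq 2500. Relative association constants were derived from changes in read counts for each RNA species versus the control reaction and normalised to the cognate motif.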
For orientation: A gel shift assay detects complexes by their altered migration in electrophoresis.
Turning to B1, the binding signal was 0.0902 KA relative to UGCAUGU.
To B2 belongs 0.0841 KA relative to UGCAUGU.
To B3 belongs 0.0699 KA relative to UGCAUGU; to B4, 0.0842 KA relative to UGCAUGU; to B5, 0.72 KA relative to UGCAUGU.
The result for B6 reads 0.261 KA relative to UGCAUGU; that for B7, 0.125 KA relative to UGCAUGU.
As to B8, the binding signal is 0.541 KA relative to UGCAUGU.
To B9 belongs 0.21 KA relative to UGCAUGU.
To B10 belongs 0.0836 KA relative to UGCAUGU.
The result for B11 reads 0.0639 KA relative to UGCAUGU; that for B12, 0.129 KA relative to UGCAUGU; that for B13, 0.325 KA relative to UGCAUGU.
With B14, the binding signal was 0.724 KA relative to UGCAUGU.
Take B15: the binding signal is 0.123 KA relative to UGCAUGU.
The result for B16 reads 0.419 KA relative to UGCAUGU.

The values above are taken from publication PMC9911399, “Two distinct binding modes provide the RNA-binding protein RbFox with extraordinary sequence specificity”.
